Bioassay records (PubChem BioAssay)
Most compounds without a hit are left out; they make up all but 7.4% or so of the library.
Luc counter – counter-screen: inhibitors of Kinase-Glo firefly luciferase; Q27757; actives 0.28% (n = 200,000); Potency, µM (titrated, usually from 38.3 µM), inactives show at the top dose activity change, negative = inhibition, usual class: inhibitors; Kinase-Glo luciferase, ATP luminescence, 8 min; note: % is set by controls: 0 for no effect and ±100 for the full control effect; nearly all actives have a fitted effect of over 60% in size
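Kinase-Glo luciferase light output from ATP and luciferin was measured with 10 uM ATP, within the enzyme's linear range. Buffer: 50 mM imidazole pH 7.2, 50 mM KCl, 7 mM MgCl2, 0.01% Tween 20, 0.05% BSA; luminescence read after 8 min at ambient temperature.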
ELG1 genotoxic – inducers of genotoxicity in HEK293T ELG1-luciferase cells; actives 1.3% (n = 330,000); HEK293T ELG1-luciferase reporter, luminescence, 16 h; Potency, µM (top dose mostly 46 µM), for inactives: at the top dose activity change, positive = activation, hits mostly activators; note: % of control where 0% means no effect; nearly all actives have a fitted effect of over 60% in size
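DMSO vehicle served as control against compound-treated ELG1-luciferase HEK293T cells; exposure lasted 16 hr at 37 °C and 5% CO2, followed by ONE-Glo luminescence detection after 30 min.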
Rab9 promoter act – activates the Rab9 promoter; Potency, µM (highest dose often 9.22 µM), inactives show top-dose activation, negative = inhibition, actives largely listed as activators; Huh7 Rab9 promoter-luciferase reporter, luminescence, 24 h; actives 2.8% (n = 320,000); note: % of control where 0% means no effect; nearly all actives have a fitted effect of over 60% in size
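Luminescence from Amplite-detected luciferase (10 minutes, ambient) reports Rab9 promoter activation. Before that, stable Rab9-luciferase Huh7 cells (1500/well, reduced-serum OP-MEM I plus 10% FBS) were exposed to compound for 24 hours at 37C.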
FLuc modulator – counter-screen for miR-21 project: firefly luciferase inhibitors or activators; P08659; purified FLuc, Km substrates, luminescence inhibition; Potency, µM (titrated, usually from 57.5 µM), for the others: at the highest dose activity change, negative = inhibition, hits mostly inhibitors; actives 6.9% (n = 360,000); AID 588342;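 note: plate controls were vehicle for no effect and reference inhibitor for full effect; nearly all actives have a fitted effect of over 55% in size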
Target sequence (P08659 whole entry, looked up): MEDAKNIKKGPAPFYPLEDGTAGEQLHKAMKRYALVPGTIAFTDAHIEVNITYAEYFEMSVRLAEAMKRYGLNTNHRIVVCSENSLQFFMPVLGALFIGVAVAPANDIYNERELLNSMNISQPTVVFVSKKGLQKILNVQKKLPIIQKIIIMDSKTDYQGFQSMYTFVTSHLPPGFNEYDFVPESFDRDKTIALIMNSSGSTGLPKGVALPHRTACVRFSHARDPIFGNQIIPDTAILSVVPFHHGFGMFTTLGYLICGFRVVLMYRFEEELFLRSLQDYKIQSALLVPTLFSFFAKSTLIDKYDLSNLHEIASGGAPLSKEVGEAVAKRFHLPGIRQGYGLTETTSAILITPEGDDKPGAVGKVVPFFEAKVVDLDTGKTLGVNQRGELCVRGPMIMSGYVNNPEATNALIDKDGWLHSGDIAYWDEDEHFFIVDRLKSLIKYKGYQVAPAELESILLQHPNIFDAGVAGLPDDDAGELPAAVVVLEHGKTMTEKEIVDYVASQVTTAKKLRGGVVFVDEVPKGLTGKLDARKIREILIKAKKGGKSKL
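Purified P. pyralis luciferase, 10 nM final, with Km-level 10 uM D-luciferin and 10 uM ATP in 50 mM Tris acetate pH 7.5, 10 mM Mg acetate, 0.01% Tween-20, 0.05% BSA; 6-point qHTS titration about 60 µM downward; luminescence read.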
SMN2 splice up – increases expression of the SMN2 splice variant | HEK293 SMN2-luciferase splicing reporter, luminescence, 30-36 h | Potency, µM (highest dose often 46.1 µM), for inactives: at the top dose activity change, positive = activation, hits mostly activators | actives 2.8% (n = 210,000) | AID 1458; note: % of control where 0% means no effect; nearly all actives have a fitted effect of over 55% in size
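HEK293 cells carry an SMN2 […]–luciferase reporter in which exon 7 inclusion puts luciferase in frame. Cells were plated 10-12 h before compound addition, then incubated 30-36 h at 37C. ONE-Glo luminescence was read; sodium butyrate at 4.5 mM final served as control.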
NPC1 promoter act – activators of NPC1 promoter; AID 485313; Huh7 NPC1 promoter luciferase reporter, 24 h; actives 2.4% (n = 320,000); Potency, µM (highest dose often 9.22 µM), without a hit: top-dose activation, most hits filed as activators; note: % of control where 0% means no effect; nearly all actives have a fitted effect of over 60% in size
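Huh7 cells stably carrying NPC1 promoter–luciferase, plated in Opti-MEM with 10% FBS for 2 h, were exposed to compound in DMSO for 24 h at 37 °C; luciferase reagent was added for 10 min and luminescence read.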
Numbers without * were called inactive; ? = inconclusive; . = no result shown; [ ] = another dose, or the depositor's remark. Calls come from the whole dose curve; as a rule, active = well fitted curve in the direction sought with a large enough effect; inconclusive = small, poorly fitted or top-dose-only effect, or another doubt; inactive = no such curve, though single readings can be large; an effect the other way counts as inactive or inconclusive. Potency is the fitted concentration of half-maximal effect.

SMILES	Luc counter	ELG1 genotoxic	Rab9 promoter act	FLuc modulator	SMN2 splice up	NPC1 promoter act
Fc1cccc(NCc2ccccc2-c2nnc(-c3ccccc3Cl)o2)c1	.	.	.	?	0.9%	.
Cc1ccc(OCC(=O)Nc2ccccc2C(=O)OCc2cc(=O)n3ccsc3n2)cc1C	.	.	.	-14.4%	.	.
COc1cc(NC(=O)CCc2c(C)nn(-c3ccc(N4CCCCC4)nn3)c2C)cc(OC)c1OC	.	.	.	19µM*	.	.
CN(C(=O)CSc1nnc(Nc2ccccc2)s1)c1c(N)n(Cc2ccccc2)c(=O)[nH]c1=O	-2.9%	0.7%	-1.7%	-29.5%	.	1.6%
CSCCC(NS(=O)(=O)c1ccc2c(c1)oc(=O)n2C)C(=O)NCCc1ccc(C)cc1 (configuration not stated)	.	.	.	-1.9%	.	.
CCc1ccc(-c2nc(SCC(=O)N3CCOCC3)n[nH]2)cc1	.	9.5%	21.7%	16.9µM*	.	7.0%
CCC(C(=O)NCCCN(CC)CC)n1ncn2c(cc3occc32)c1=O (configuration not stated)	.	.	.	-6.1%	-4.4%	.
CN(C)c1ccc(-c2nc(N3CCNCC3)c3ccccc3n2)cc1	-12.5%	.	.	.	11.2µM*	.
Cc1ccc(-c2nc3ncccc3o2)cc1NC(=O)C(C)(C)C	.	0.2%	0.5%	2.2%	.	0.7%
CCN(CC)c1ccc(/C=N/NC(=O)c2cccc(N3CCCC3=O)c2)cc1	-1.7%	8.3%	-2.7%	15.1µM*	-4.9%	6.8%
Cc1ccc(NC(=O)Cc2ncon2)cc1Cl	.	5.1%	17.0%	15.1µM*	.	7.7%
O=c1oc2ccccc2cc1-c1nnc(NCc2ccco2)s1	-6.6%	?	0.708µM*	2.69µM*	11.2µM*	1.12µM*
Cc1ccc2nc(NC(=O)c3ccc(NS(=O)(=O)c4cccs4)cc3)sc2c1	2.0%	9.2%	15.9%	12µM*	-7.7%	15.4%
Cc1ccc(-c2nc3n(n2)Cc2ccccc2-3)cc1	?	?	3.16µM*	0.301µM*	1.26µM*	3.55µM*
Cc1oncc1-c1csc(-c2ccccc2)n1	0.9%	?	29.0%	?	12.6%	10.0%
CN(CC(=O)Nc1ccc(F)c(F)c1)S(=O)(=O)c1cccs1	.	-8.6%	-0.6%	5.7%	.	-2.0%
COc1ccc2nc(/C(C#N)=C\c3ccc(C(=O)O)cc3)[nH]c2c1	.	2.3%	0.9%	23.9µM*	.	-2.4%
CN1CCC(Oc2ccc(Sc3ccccc3)cc2)CC1	-3.1%	?	21.2%	12µM*	5.9%	18.3%
O=C(Cn1nnc(-c2ccc(N3CCOCC3)cc2)n1)OC1CCCCC1	-4.6%	-3.1%	2.8%	12µM*	-25.6%	-5.7%
CCn1cnc2cc(NCc3cccc(OC)c3O)ccc21	1.5%	18.4µM*	-0.7%	12µM*	12.5%	-0.2%
Cc1cc(=O)n2[nH]c(N)c(N=Nc3ccccc3)c2n1	-9.8%	-6.0%	2.2%	?	18.5%	-1.8%
Cc1ccc2c(c1)c1c(c(=O)n(-c3ccccc3)c(=O)n1CC(=O)NCCC1=CCCCC1)n2C	.	.	.	0.8%	.	.
Nc1cc(Nc2ccc(Br)cc2)nc(N)n1	.	?	?	13.5µM*	.	3.55µM*
CC(=O)Nc1ccc(/C=C/c2nc(-c3ccccc3O)n[nH]2)cc1	.	?	3.55µM*	?	.	?
C[N+]1(CCC[N+]2(C)C[C@H]3[C@H](C2)[C@H]2C=C[C@@H]3CC2)CCOCC1 (some centres not stated)	-7.3%[7.66 µM]	.	.	.	-15.9%[9.22 µM]	.
SMILES	Luc counter	ELG1 genotoxic	Rab9 promoter act	FLuc modulator	SMN2 splice up	NPC1 promoter act
COc1cccc(N2CC(NC(=O)c3cc(Cl)ccc3OC)CC2=O)c1 (configuration not stated)	.	.	.	-6.5%	.	.
COc1ccc(COC2OC[C@]3(C)[C@H]4C5=C(CN3C(=O)OC(C)(C)C)[C@H](C)C(CO)C(CO)C5CC[C@@H]24)cc1 (some centres not stated)	-1.3%	.	.	.	-4.4%	.
O=C1CCN(Cc2ccccc2)CCN1CCSc1ccccc1	.	?	4.47µM*	13.5µM*	.	?
CC(C)CSC1=NSC2=NC(=O)/C(=C\c3cccs3)C(=N)N12	0.3%	-0.7%	12.0%	?	?	25.0%
Cc1cc(/C=C2/C(=O)N(C)C(=S)N2C)ccc1N1CCCC1	-3.4%	?	?	4.78µM*	12.6µM*	?
O=C(O)C1Cc2c([nH]c3ccccc23)C(c2coc3ccccc3c2=O)N1 (configuration not stated)	-1.7%	.	.	.	-4.0%	.
Cc1ccc(Cl)cc1-n1ncc2c(N3CCCCCC3)ncnc21	.	.	.	-13.2%	.	.
Cc1cccc(/C(N)=N/OC(=O)c2cccs2)c1	2.51µM*	?	1.26µM*	0.757µM*	?	1.12µM*
N#C/C(=C\c1cc(Br)c(O)c(Br)c1)c1nc2ccccc2c(=O)[nH]1	.	.	.	15.1µM*	-7.4%	.
CCNC(=O)NC(=O)C(C)Oc1ccc(Br)cc1Br (configuration not stated)	2.2%	?	23.0%	16.9µM*	?	9.8%
Cc1ccc(N=Nc2cc(C)ccc2O)c(C)c1	.	?	?	4.78µM*	.	?
COc1ccc(OC)c(NC(=O)CCc2c(C)nc3c(c(C)nn3C(C)(C)C)c2C)c1	.	.	.	-3.5%	3.6%	.
CC(=O)Nc1cccc(NC(=O)c2cc3ccccc3o2)c1	-18.6%	5.8µM*	?	3.38µM*	11.2µM*	3.55µM*
O=C(O)c1cc(-c2ccc3c(c2)OCCO3)n[nH]1	1.1%	2.8%	-0.2%	10.7µM*	.	-6.1%
CCOC(=O)c1c(C)c(-c2ccccc2)n(CC(=O)Nc2cc(C)cc(C)c2)c1C	.	.	.	4.5%	3.7%	.
C=CCn1c(COc2ccccc2)nnc1SCC(=O)N/N=C/c1cc(Cl)ccc1O	1.2%	.	.	0.3%	9.7%	.
COc1cccc(Nc2c3c(nc4nncn24)CCC3)c1	.	.	.	1.1%	-2.5%	.
COc1ccc(-n2cnc3cc(NC(=O)c4ccco4)ccc32)cc1	-2.8%	14.7%	1.7%	13.5µM*	-15.9%	4.1%
Cc1nc(NC(=O)c2ccc(OCC(C)C)cc2)sc1Cc1ccc2c(c1)OCO2	-2.1%	-2.6%	?	21.3µM*	-20.5%	18.1%
Cc1cc(/C=N/NC(=O)c2cccc(N(C)C)c2)c(C)n1-c1cc(C(=O)O)cc(C(=O)O)c1	4.8%	?	?	23.9µM*	?	16.6%
c1ccc2c(c1)oc1c(NCC3CCCO3)ncnc12 (configuration not stated)	-2.7%	1.7%	11.1%	16.9µM*	-0.4%	-3.6%
COc1ccc2c(c1)Cc1sc(NC(C)=O)nc1-2	-3.5%	8.2µM*	0.794µM*	4.78µM*	5.62µM*	1µM*
COC(=O)c1sc2cccc(F)c2c1S(=O)(=O)NCc1ccc(Cl)cc1	.	.	.	2.3%	.	.
COc1cccc(/C=N/NC(=O)c2ccc3nc[nH]c3c2)c1	.	1.1%	1.9%	15.1µM*	.	3.8%
